Test results published in the supplement of paper PMC11417369.
Over roughly 25,000 sequences, “ln(normalized median fluorescence intensity)” has its median near 9.3; the highest 2% begin near 10. The list comes from a sample in which the highest values are over-represented; it also holds similar and randomly drawn sequences.

System: PF3D7_0420300 AP2 domain 1 (GST-tagged)
Experiment: gcPBM binding intensity (ln(normalized median fluorescence intensity)); higher = stronger DNA binding
Method in brief: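 GST-tagged P. falciparum DNA-binding domains produced in E. coli were incubated for 1 h on an Agilent 4 × 180k array of primer-extended double-stranded 36-bp intergenic genomic probes with negative controls. Binding intensity is the highest Masliner-normalised natural-log median intensity across replicate spots of either probe orientation, with bound protein detected by Alexa488 anti-GST antibody at 488 nm.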

First: ATATTTTTTTTTTTCACACACATTTAGATTGTATTA [CACACA_site3137]
Second: GACATTGATACCAGTAGTACCTATAGATGTTTGTTT [XGTACX_site5736]
The “gcPBM binding intensity (ln)” value of the first is higher: 9.86 for the first, 9.55 for the second.

Compared with “TTACAAATAATTTGTTGTACGCTTTTTTTCTTTTTT [XGTACX_site7199]”, “ATTGGACTATAAATAGGTACACATATATATATATAT [XGTACX_site7562]” is higher in “gcPBM binding intensity (ln)” value: 9.48 for the first, 9.59 for the second.

Going from “AATAGAAAAAAAAAATGTACACATATAAAAGCATAT [XGTACX_site6306]” to “GCTTATAAAGGCAGAAGTACTGTATTCCTATATATA [XGTACX_site8865]”, the “gcPBM binding intensity (ln)” value falls from 9.77 to 9.22.

“TAGTATAATATGAACACACACACACGCACAAAAAAA [CACACA_site7035]” and “GTATAATATGAACACACACACACACGCAAAAAAAAA [CACACA_site7036]” are the same in “gcPBM binding intensity (ln)” value: 10.1 for the first, 10.1 for the second.

First: TAGTATAATATGAACACACACACACCCACAAAAAAA [CACACA_site2009]
Second: GTATAATATGAACACACACACACACCCAAAAAAAAA [CACACA_site5152]
The “gcPBM binding intensity (ln)” value of the first is lower: 10 for the first, 10.2 for the second.

First: ATAATATGAAAACACACACACACACCCAAAAAAAAA [CACACA_site2011]
Second: GTATAATAGAAACACACACACACACCCAAAAAAAAA [CACACA_site2010]
The “gcPBM binding intensity (ln)” value of the first is lower: 10.2 for the first, 10.3 for the second.

Compared with “TAGTATAATATGAACACACACACACCGACAAAAAAA [CACACA_site5151]”, “AAAAAAAAAAAAAACACACACACACCCAAATATATA [CACACA_site1169]” is higher in “gcPBM binding intensity (ln)” value: 9.99 for the first, 10.1 for the second.

First: ATCGTAGTATAATATGAACACACACCCACCCACAAA [CACACA_site8616]
Second: TTTTATATATTATATACACACATATATATATATATA [CACACA_site2999]
The “gcPBM binding intensity (ln)” value of the first is higher: 10.2 for the first, 9.29 for the second.

Going from “ATATATATATAGTGCACACTTAAGAATATAAAGAGG [CACACA_site1151]” to “AAAAGGTATGTTATACATAGATATGCACATATATGT [TGCATGCA_negctrl_site96]”, the “gcPBM binding intensity (ln)” value falls from 9.45 to 9.29.

First: CTTAAAGGGAAAAATACACACATATAAATATTATGT [CACACA_site2225]
Second: AAAATTATTTAGTAAGTGCAAAAAAAAAAAAAAAAA
The “gcPBM binding intensity (ln)” value of the first is higher: 9.47 for the first, 8.78 for the second.

First: TATGAAGAAAAGAATTGTACGATGTTTATTTTGTAT [XGTACX_site8614]
Second: ATTATGCACGGACACACACACACACCCCTAAAAAAT [CACACA_site5426]
The “gcPBM binding intensity (ln)” value of the first is lower: 9.22 for the first, 10.2 for the second.

Compared with “TGCACAAAATTATGCACACACCTAAAATTAATTTTT [CACACA_site5596]”, “CCTAAATTATATTATGCACACTTAAAAATATATTTA [CACACA_site5861]” is lower in “gcPBM binding intensity (ln)” value: 9.46 for the first, 9.14 for the second.

Compared with “ATTATGCACCAACACACACACACACCCCTAAAAAAT [CACACA_site2568]”, “ATTATGCACAGACACACACACACACTACTAAAAAAT [CACACA_site7252]” is lower in “gcPBM binding intensity (ln)” value: 10.3 for the first, 10.1 for the second.

Compared with “ATTATGCACCAACACACACACACACTCCTAAAAAAT [CACACA_site8822]”, “CCACAGGATTGGTTCAAACACACATATTATATGACT [CACACA_site661]” is lower in “gcPBM binding intensity (ln)” value: 10.3 for the first, 9.39 for the second.

Compared with “CCTTTATTAAATAAATGTACATATTTTTGTGTTCTT [XGTACX_site2052]”, “GAAATATAATTTATTACACACATTTTAAAAAAATTC [CACACA_site1087]” is lower in “gcPBM binding intensity (ln)” value: 9.4 for the first, 9.26 for the second.

Compared with “AAAAAAAAAAAAAAATGTACATTATACACATTATAT [XGTACX_site6824]”, “AAAGGGGAGATATGAACACACAAAAAAAAAATATAT [CACACA_site7378]” is higher in “gcPBM binding intensity (ln)” value: 9.28 for the first, 9.58 for the second.

Compared with “CTATACAATAAAAATTGTACATACATATATGTTATA [XGTACX_site5309]”, “TATAACTTTTTTATTACACACCTATGTAATATTATA [CACACA_site944]” is higher in “gcPBM binding intensity (ln)” value: 9.17 for the first, 9.37 for the second.

First: CCTAAATAATATCTATCACACACGCATATATACATA [CACACA_site8838]
Second: TATGTTAAAAAAAAAAAAAAGAAAAAAATAAAAGGA [CACACA_negctrl_site119]
The “gcPBM binding intensity (ln)” value of the first is higher: 9.56 for the first, 9.44 for the second.

First: TCAAAAATAAAGATCACACATATATATATATATATA [CACACA_site4381]
Second: TATAAATATACAAACACACATACAAACATATATATA [CACACA_site1120]
The “gcPBM binding intensity (ln)” value of the first is lower: 9.2 for the first, 9.91 for the second.

First: TAAATATATAAATACACACAAACATACATATATATA [CACACA_site4050]
Second: CACATACATATATACACACACAAAATAATAAAATAA [CACACA_site2308]
The “gcPBM binding intensity (ln)” value of the first is lower: 9.88 for the first, 10 for the second.

Compared with “TAAATATATAAATACACACACATACACAAAAAAAAA [CACACA_site5890]”, “AAGAGAAAAATATATACACACACATAAATATATACA [CACACA_site8573]” is lower in “gcPBM binding intensity (ln)” value: 10.1 for the first, 9.96 for the second.

“TATAAATATATATATACACACACATACACAAAAAAA [CACACA_site9191]” and “CATACATACAAACACACACACATATAAATACATACA [CACACA_site4625]” are the same in “gcPBM binding intensity (ln)” value: 10.2 for the first, 10.2 for the second.

First: CACAAAAATAAACACACACACATATATATATATATA [CACACA_site4704]
Second: TATAAGAGAATATATACACACAAAAATATATACAGT [CACACA_site1668]
The “gcPBM binding intensity (ln)” value of the first is lower: 9.75 for the first, 9.89 for the second.

Compared with “AAAAAAAAAGATCACACACACATAAATATAAACAAA [CACACA_site5285]”, “TATAAGAGAATATATACACACAAAAATAAATACAGT [CACACA_site5000]” is higher in “gcPBM binding intensity (ln)” value: 10.2 for the first, 10.3 for the second.

Compared with “AATACATACATACATACATGCATATATATATATATA [TGCATGCA_site462]”, “ATTTACATTCACTTATGTACTTATATAATTTTATTT [XGTACX_site8150]” is higher in “gcPBM binding intensity (ln)” value: 9.42 for the first, 9.54 for the second.

Compared with “CCCATTTTGACAAAAAGTACAAGTTCAGGTTTTATA [XGTACX_site1532]”, “AACTATAAAAATTTTACACACTGTTTTTAAATAATG [CACACA_site5928]” is higher in “gcPBM binding intensity (ln)” value: 9.22 for the first, 9.4 for the second.

Compared with “TATAAAAAATAATACACACACATGGCGACAAAATAA [CACACA_site2420]”, “AGATAAAATATATACACACACATAAATACGTACAAA [CACACA_site1086]” is lower in “gcPBM binding intensity (ln)” value: 10.2 for the first, 10.1 for the second.

First: TAATAAAAAATATATACACACAAATAAATAAATAAA [CACACA_site4037]
Second: TATTTACACAAAATAAAATATATTATATATATATAT [TGCATGCA_negctrl_site381]
The “gcPBM binding intensity (ln)” value of the first is higher: 9.83 for the first, 8.93 for the second.

First: AGATAAAATAAATACACACACATAAATACGTACAAA [CACACA_site4739]
Second: ATATATATATATTACACACACACAAAAAAAATAAAG [CACACA_site118]
The “gcPBM binding intensity (ln)” value of the first is lower: 10.2 for the first, 10.4 for the second.

Going from “ATATAAATATTAATTACACACAAAAAAAAAAAAAAA [CACACA_site6671]” to “AATATATAAATATATACACACAAAAACATATATATA [CACACA_site1318]”, the “gcPBM binding intensity (ln)” value rises from 9.35 to 9.8.

“AATATAAAAAATAATACACACACATGGCGACAAAAT [CACACA_site8765]” and “TACACAAAAATAAACACACACACATATAAATAAATA [CACACA_site6599]” are the same in “gcPBM binding intensity (ln)” value: 10.2 for the first, 10.2 for the second.

Going from “ATAAATAAGATACGTACACACATATACAAAATATAC [CACACA_site3661]” to “TACACAAAAATAAACACACACACATATATATATATA [CACACA_site1000]”, the “gcPBM binding intensity (ln)” value falls from 9.95 to 9.78.
